In article PMC7862700, “An all-to-all approach to the identification of sequence-specific readers for epigenetic DNA modifications on cytosine”:

Assays:
Assay in all cases: DAPPL (digital affinity profiling via proximity ligation, sequencing); 10 mM Tris-HCl pH 7.5, 50 mM NaCl, 1 mM DTT, 4% glycerol, room temperature, 30 min; GST-TFs on glutathione beads, 16-mer random dsDNA library, 0.1% formaldehyde crosslink after washing; high values mean tight binding
[1] = target: T1, FEV (Homo sapiens, UniProt Q99581 1-238); conditions: protein: recombinant; tags: N-terminal GST; dsDNA, one strand shown
T1 sequence: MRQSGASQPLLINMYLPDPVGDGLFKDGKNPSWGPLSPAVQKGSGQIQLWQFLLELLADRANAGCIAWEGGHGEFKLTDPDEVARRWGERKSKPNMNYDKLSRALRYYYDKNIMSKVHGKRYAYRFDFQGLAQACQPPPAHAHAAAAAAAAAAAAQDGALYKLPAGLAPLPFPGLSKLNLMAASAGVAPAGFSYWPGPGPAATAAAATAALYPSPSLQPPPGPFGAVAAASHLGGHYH
In short: (§1)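 Human transcription factors fused to GST were expressed in yeast, captured on glutathione beads, given DNA barcodes and pooled with a GST-only negative control. Pools were incubated with 200 nmole of a 16-mer random double-stranded DNA library in Tris/NaCl/DTT/glycerol buffer at room temperature for 30 min. They were then washed, crosslinked with 0.1% formaldehyde, proximity-ligated (BsaI/T4 ligase, 1 h, 37 °C), PCR-amplified and sequenced on an Illumina NextSeq500. Binding signal is each 6-mer's read frequency for a factor divided by its frequency for the GST control.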

[2] = target: ETV5 (Homo sapiens, UniProt P41161 1-510); conditions: protein: recombinant; tags: N-terminal GST; dsDNA, one strand shown
In short: as §1

[3] = target: HSF1 (Homo sapiens, UniProt Q00613 1-529); conditions: protein: recombinant; tags: N-terminal GST; chain copies: 3; dsDNA, one strand shown
In short: as §1

[4] = target: T2, SPIC (Homo sapiens, UniProt Q8N5J4 1-248); conditions: protein: recombinant; tags: N-terminal GST; dsDNA, one strand shown
T2 sequence: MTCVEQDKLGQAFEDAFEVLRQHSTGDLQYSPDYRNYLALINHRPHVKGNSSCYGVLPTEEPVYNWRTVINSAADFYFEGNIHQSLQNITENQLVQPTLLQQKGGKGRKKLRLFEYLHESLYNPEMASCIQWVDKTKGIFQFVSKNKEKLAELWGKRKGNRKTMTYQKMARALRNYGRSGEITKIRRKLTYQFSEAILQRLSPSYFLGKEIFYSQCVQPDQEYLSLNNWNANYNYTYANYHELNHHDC
In short: as §1

[5] = target: ELF4 (Homo sapiens, UniProt Q99607 1-663); conditions: protein: recombinant; tags: N-terminal GST; dsDNA, one strand shown
In short: as §1

[6] = target: T3, ELK4 (Homo sapiens, UniProt P28324-2 1-405); conditions: protein: recombinant; tags: N-terminal GST; dsDNA, one strand shown
T3 sequence: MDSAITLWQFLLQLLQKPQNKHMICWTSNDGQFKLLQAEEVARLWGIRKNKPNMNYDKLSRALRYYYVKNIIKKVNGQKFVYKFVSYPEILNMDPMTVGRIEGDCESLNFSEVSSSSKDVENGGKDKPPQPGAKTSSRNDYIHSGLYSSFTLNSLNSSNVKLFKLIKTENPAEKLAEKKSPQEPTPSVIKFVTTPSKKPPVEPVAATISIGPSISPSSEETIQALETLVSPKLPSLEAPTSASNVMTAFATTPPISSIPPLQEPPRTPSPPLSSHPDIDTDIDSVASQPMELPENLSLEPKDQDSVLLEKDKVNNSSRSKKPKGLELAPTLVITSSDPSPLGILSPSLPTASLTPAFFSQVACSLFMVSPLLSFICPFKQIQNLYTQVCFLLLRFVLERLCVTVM
In short: as §1

[7] = target: T4, ETV2 (Homo sapiens, UniProt O00321 1-342); conditions: protein: recombinant; tags: N-terminal GST; dsDNA, one strand shown
T4 sequence: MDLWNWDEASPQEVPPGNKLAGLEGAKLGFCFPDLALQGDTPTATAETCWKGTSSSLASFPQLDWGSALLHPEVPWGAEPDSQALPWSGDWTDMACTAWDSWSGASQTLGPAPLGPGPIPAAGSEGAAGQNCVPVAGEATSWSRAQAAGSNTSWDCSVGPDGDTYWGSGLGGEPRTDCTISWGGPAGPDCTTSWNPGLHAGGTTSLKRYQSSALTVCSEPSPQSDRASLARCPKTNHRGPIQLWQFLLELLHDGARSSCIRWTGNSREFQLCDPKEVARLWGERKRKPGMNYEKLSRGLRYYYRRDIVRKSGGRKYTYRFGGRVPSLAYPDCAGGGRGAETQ
In short: as §1

[8] = target: T5, ELF3 (Homo sapiens, UniProt P78545 1-371); conditions: protein: recombinant; tags: N-terminal GST; dsDNA, one strand shown
T5 sequence: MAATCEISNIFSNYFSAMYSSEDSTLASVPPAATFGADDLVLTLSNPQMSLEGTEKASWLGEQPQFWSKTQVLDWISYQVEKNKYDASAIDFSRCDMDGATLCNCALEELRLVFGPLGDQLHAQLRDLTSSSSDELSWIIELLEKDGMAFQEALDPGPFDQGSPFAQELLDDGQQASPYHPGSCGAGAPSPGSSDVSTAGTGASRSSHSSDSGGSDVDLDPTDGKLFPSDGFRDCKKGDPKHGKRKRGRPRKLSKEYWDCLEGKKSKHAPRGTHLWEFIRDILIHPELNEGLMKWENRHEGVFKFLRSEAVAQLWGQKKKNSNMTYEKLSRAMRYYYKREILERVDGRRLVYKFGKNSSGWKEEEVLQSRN
In short: as §1

[9] = target: CRX (Homo sapiens, UniProt O43186 1-299); conditions: protein: recombinant; tags: N-terminal GST; dsDNA, one strand shown
In short: as §1

[10] = target: ETV1 (Homo sapiens, UniProt P50549 1-477); conditions: protein: recombinant; tags: N-terminal GST; dsDNA, one strand shown
In short: as §1

[11] = target: T6, ERF (Homo sapiens, UniProt P50548 1-548); conditions: protein: recombinant; tags: N-terminal GST; dsDNA, one strand shown
T6 sequence: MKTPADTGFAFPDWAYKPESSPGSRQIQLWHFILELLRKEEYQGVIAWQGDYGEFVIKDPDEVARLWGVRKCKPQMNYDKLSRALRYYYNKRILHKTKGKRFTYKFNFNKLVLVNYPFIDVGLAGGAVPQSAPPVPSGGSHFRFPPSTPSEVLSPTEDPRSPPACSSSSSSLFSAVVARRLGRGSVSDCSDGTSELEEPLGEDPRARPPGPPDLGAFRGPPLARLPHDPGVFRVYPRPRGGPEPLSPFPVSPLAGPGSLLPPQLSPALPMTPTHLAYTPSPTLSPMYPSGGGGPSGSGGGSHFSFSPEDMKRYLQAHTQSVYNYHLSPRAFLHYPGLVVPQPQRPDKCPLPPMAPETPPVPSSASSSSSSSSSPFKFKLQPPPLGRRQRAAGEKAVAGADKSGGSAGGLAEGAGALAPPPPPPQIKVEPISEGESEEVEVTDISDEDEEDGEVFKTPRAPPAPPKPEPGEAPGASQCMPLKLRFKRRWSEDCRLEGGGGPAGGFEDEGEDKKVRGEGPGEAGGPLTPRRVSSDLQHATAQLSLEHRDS
In short: as §1

[12] = target: T7, ETV3L (Homo sapiens, UniProt Q6ZN32 1-361); conditions: protein: recombinant; tags: N-terminal GST; dsDNA, one strand shown
T7 sequence: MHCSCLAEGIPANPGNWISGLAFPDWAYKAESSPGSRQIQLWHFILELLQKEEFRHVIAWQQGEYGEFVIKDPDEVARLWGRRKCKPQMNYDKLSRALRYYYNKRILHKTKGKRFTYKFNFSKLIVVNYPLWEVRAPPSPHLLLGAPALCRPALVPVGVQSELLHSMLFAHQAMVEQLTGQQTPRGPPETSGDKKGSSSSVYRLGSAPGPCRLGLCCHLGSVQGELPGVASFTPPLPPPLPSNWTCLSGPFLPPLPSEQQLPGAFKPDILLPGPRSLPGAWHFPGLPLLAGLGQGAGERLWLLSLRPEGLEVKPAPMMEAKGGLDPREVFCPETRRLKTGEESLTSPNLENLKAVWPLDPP
In short: as §1

[13] = target: T8, ETS2 (Homo sapiens, UniProt P15036 1-469); conditions: protein: recombinant; tags: N-terminal GST; dsDNA, one strand shown
T8 sequence: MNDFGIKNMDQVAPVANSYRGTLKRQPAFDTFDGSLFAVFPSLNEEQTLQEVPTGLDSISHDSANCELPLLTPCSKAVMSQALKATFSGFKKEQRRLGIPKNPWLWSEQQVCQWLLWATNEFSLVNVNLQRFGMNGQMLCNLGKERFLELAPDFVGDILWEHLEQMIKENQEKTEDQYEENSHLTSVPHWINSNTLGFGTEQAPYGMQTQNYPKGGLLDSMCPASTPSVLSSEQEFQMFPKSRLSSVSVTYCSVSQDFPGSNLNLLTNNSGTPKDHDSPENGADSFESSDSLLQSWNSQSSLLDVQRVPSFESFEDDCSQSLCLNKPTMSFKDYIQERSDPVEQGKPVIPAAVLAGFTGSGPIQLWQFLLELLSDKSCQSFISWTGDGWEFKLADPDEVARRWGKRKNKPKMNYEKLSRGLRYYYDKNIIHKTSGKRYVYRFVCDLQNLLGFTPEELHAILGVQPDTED
In short: as §1

[14] = target: T9, SPDEF (Homo sapiens, UniProt O95238 1-335); conditions: protein: recombinant; tags: N-terminal GST; dsDNA, one strand shown
T9 sequence: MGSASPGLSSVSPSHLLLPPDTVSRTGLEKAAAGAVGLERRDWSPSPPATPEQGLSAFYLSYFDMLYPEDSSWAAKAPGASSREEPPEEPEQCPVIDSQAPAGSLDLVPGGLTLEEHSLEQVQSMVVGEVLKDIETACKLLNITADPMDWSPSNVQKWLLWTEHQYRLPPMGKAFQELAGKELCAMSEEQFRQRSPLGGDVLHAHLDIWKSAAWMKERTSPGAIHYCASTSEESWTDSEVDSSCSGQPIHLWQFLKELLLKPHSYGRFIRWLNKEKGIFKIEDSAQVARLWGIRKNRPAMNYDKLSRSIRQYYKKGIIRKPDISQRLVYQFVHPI
In short: as §1

[15] = target: T10, ETV7 (Homo sapiens, UniProt Q9Y603 1-341); conditions: protein: recombinant; tags: N-terminal GST; dsDNA, one strand shown
T10 sequence: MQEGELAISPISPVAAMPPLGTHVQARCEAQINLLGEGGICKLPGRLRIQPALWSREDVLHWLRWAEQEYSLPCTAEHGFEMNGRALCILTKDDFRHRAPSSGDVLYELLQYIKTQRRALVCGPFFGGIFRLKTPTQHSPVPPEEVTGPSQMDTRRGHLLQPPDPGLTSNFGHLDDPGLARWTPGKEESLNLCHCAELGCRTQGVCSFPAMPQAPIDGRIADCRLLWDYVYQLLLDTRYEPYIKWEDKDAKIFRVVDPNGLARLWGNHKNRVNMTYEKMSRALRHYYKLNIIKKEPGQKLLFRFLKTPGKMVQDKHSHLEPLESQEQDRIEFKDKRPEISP
In short: as §1

[16] = target: T11, ELF5 (Homo sapiens, UniProt Q9UKW6-2 1-255); conditions: protein: recombinant; tags: N-terminal GST; dsDNA, one strand shown
T11 sequence: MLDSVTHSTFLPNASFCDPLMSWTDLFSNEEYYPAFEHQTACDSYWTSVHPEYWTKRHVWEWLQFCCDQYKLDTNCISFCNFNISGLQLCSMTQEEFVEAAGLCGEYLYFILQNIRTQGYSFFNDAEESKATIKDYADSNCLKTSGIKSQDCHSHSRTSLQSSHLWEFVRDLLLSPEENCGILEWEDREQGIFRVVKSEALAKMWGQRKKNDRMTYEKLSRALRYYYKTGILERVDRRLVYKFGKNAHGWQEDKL
In short: as §1

[17] = target: T12, ETV3 (Homo sapiens, UniProt P41162-2 1-143); conditions: protein: recombinant; tags: N-terminal GST; dsDNA, one strand shown
T12 sequence: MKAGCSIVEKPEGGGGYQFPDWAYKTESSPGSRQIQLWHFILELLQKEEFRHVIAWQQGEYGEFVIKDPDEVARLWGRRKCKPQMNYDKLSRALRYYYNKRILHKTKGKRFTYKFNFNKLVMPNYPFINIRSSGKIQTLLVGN
In short: as §1

[18] = target: ETV6 (Homo sapiens, UniProt P41212 1-452); conditions: protein: recombinant; tags: N-terminal GST; dsDNA, one strand shown
In short: as §1

Sequence of ELF4 (Q99607 whole entry): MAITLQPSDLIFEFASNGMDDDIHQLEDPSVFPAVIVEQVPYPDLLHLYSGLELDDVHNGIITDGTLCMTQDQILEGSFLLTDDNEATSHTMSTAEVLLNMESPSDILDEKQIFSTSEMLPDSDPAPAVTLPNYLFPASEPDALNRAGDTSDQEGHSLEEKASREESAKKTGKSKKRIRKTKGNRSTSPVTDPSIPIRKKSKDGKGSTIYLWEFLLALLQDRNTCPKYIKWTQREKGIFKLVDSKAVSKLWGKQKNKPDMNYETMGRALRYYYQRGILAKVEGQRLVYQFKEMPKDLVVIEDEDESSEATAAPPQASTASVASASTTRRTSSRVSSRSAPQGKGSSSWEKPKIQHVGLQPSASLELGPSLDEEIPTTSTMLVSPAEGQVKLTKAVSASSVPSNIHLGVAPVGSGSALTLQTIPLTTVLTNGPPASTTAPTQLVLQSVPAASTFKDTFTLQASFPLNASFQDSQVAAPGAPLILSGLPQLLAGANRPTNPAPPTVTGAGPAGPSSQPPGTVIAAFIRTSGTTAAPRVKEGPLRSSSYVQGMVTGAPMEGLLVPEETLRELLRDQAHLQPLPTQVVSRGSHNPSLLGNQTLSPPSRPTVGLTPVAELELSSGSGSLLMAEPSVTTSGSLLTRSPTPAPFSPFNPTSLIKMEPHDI
Sequence of ETV6 (P41212 whole entry): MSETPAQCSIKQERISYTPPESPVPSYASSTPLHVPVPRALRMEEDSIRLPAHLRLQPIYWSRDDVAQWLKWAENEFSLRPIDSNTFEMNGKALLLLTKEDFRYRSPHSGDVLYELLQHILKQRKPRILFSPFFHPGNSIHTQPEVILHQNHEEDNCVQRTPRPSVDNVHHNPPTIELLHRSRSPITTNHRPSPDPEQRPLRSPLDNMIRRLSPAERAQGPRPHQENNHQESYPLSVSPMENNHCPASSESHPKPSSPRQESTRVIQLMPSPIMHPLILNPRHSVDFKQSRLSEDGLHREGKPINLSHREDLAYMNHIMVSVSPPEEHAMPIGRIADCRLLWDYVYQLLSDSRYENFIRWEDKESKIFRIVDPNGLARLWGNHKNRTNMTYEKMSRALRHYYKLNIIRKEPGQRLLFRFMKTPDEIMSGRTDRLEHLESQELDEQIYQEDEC
Sequence of ETV5 (P41161 whole entry): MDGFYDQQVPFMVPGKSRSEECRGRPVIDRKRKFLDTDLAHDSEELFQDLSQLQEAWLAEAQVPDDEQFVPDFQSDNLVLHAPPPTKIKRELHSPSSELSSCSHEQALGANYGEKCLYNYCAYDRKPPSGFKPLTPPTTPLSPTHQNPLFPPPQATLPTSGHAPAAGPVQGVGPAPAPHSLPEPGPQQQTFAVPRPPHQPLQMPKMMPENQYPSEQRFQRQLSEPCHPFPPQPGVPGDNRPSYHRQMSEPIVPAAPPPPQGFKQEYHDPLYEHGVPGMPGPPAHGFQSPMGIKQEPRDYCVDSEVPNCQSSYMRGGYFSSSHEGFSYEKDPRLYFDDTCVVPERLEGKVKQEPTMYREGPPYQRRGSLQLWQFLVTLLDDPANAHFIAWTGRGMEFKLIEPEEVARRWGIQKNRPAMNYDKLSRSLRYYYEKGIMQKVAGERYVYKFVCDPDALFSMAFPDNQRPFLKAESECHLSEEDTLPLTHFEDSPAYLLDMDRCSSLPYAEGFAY
Sequence of HSF1 (Q00613 whole entry): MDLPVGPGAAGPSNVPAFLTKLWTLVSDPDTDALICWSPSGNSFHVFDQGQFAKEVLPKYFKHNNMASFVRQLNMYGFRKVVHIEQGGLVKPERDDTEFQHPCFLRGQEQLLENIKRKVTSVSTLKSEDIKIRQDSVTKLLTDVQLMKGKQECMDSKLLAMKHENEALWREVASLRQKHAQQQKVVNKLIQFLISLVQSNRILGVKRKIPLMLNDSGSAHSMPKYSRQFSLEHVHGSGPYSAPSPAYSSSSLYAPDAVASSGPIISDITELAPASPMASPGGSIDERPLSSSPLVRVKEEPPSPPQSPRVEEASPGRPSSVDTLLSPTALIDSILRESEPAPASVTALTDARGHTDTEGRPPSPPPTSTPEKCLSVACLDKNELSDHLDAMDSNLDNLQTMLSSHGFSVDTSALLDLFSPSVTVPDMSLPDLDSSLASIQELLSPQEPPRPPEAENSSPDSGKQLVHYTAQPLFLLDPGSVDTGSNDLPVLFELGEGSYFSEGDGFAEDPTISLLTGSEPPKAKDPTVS
Sequence of ETV1 (P50549 whole entry): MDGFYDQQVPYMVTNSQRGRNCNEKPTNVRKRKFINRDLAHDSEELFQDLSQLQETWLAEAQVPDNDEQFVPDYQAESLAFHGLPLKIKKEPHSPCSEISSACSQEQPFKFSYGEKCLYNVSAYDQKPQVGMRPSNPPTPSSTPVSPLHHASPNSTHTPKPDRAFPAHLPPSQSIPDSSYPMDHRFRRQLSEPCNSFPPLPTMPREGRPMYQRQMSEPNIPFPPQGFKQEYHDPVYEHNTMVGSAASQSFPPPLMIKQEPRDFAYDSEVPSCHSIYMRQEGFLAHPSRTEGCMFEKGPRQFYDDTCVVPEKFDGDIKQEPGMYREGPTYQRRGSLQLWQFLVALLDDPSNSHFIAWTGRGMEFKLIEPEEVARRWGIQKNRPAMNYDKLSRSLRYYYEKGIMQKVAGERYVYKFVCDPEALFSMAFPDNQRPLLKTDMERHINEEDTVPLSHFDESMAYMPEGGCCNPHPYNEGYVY
Sequence of CRX (O43186 whole entry): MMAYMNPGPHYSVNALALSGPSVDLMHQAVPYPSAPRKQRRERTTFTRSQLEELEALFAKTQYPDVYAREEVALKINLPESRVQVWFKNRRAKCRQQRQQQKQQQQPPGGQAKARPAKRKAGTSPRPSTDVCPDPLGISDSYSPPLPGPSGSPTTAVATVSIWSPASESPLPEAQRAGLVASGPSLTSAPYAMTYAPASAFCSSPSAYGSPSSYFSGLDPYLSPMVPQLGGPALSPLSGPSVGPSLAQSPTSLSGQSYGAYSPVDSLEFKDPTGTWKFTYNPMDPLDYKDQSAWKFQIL

## TTAATA
[1]
  binding signal: 1.19 fold enrichment (6-mer frequency, TF over GST control)
[2]
  binding signal: 1.15 fold enrichment (6-mer frequency, TF over GST control)
[3]
  binding signal: 2.09 fold enrichment (6-mer frequency, TF over GST control)
[4]
  binding signal: 1.11 fold enrichment (6-mer frequency, TF over GST control)
[5]
  binding signal: 1.23 fold enrichment (6-mer frequency, TF over GST control)
[6]
  binding signal: 1.08 fold enrichment (6-mer frequency, TF over GST control)
[7]
  binding signal: 1.25 fold enrichment (6-mer frequency, TF over GST control)
[8]
  binding signal: 1.06 fold enrichment (6-mer frequency, TF over GST control)
[9]
  binding signal: 3.19 fold enrichment (6-mer frequency, TF over GST control)
[10]
  binding signal: 1.09 fold enrichment (6-mer frequency, TF over GST control)
[11]
  binding signal: 1.24 fold enrichment (6-mer frequency, TF over GST control)
[12]
  binding signal: 1.28 fold enrichment (6-mer frequency, TF over GST control)
[13]
  binding signal: 1.21 fold enrichment (6-mer frequency, TF over GST control)
[14]
  binding signal: 1.14 fold enrichment (6-mer frequency, TF over GST control)
[15]
  binding signal: 1.23 fold enrichment (6-mer frequency, TF over GST control)
[16]
  binding signal: 1.12 fold enrichment (6-mer frequency, TF over GST control)
[17]
  binding signal: 1.09 fold enrichment (6-mer frequency, TF over GST control)
[18]
  binding signal: 1.15 fold enrichment (6-mer frequency, TF over GST control)
